# Hits are enriched below; roughly 0.84% of the tested compounds scored in any of these assays.
# PPARg SRC3 recr: PPARgamma agonists recruiting SRC-3 coactivator, primary screen, biochemical; AID 731, 2007; actives 0.26% (n = 200,000); Peroxisome proliferator-activated receptor gamma (Homo sapiens), P37231; biochemical PPARgamma/SRC-3 coactivator recruitment assay; activation, % at 8 µM; in the data active = activation above about 23%;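 note: 0% = DMSO and 100% = reference agonist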
# Target sequence (P37231 whole entry, looked up): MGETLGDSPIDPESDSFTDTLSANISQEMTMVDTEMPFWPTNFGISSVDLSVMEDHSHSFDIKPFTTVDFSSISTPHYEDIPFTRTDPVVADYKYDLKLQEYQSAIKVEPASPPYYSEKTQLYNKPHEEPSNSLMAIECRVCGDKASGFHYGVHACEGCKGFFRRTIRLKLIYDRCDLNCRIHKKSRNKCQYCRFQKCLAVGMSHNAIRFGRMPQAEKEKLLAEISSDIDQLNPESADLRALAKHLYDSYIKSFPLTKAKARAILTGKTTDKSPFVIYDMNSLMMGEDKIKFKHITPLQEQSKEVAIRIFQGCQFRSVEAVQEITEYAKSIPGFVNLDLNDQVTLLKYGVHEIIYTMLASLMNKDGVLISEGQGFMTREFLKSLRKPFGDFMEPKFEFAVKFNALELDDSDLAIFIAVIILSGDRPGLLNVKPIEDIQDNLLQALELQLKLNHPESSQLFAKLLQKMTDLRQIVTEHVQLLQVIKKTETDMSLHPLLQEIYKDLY
# PPARg SRC2 recr: agonists of PPARg-SRC-2 recruitment, primary screen, biochemical, HTS | Peroxisome proliferator-activated receptor gamma (Homo sapiens), P37231 | PPARgamma LBD-SRC-2 recruitment | activation, % at 8 µM | actives 0.34% (n = 200,000); in the data active = activation above about 22%;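 note: 0% = vehicle and 100% = reference agonist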
# SRC1 TRFRET art: TR-FRET detection interference compounds, primary screen, artefact control for PPARgamma SRC-1 recruitment agonists, biochemical, TR-FRET emission ratio; AID 1051, 2008; TR-FRET detection artefact counter-screen; stronger effect = higher value; TR-FRET ratio at 8 µM; actives 0.34% (n = 99,000); in the data active = TR-FRET ratio above about 2300
# TR-FRET SRC-2 ct: TR-FRET signal artefacts, primary screen, artefact control for PPARgamma SRC-2 agonist project, biochemical; TR-FRET artefact counter-screen; stronger effect = higher value; TR-FRET ratio at 8 µM; actives 0.4% (n = 200,000); AID 1049, 2008
# PPARg SRC1 recr: PPARgamma agonists recruiting SRC-1 coactivator, primary screen, biochemical; Peroxisome proliferator-activated receptor gamma (Homo sapiens), P37231; PPARgamma-SRC-1 coactivator recruitment biochemical assay; activation, % at 8 µM; actives 0.41% (n = 200,000); AID 631, 2007; in the data active = activation above about 19%;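 note: 0% = DMSO and 100% = reference agonist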
# SRC3 TRFRET art: TR-FRET detection interference compounds, artefact control for PPARgamma SRC-3 recruitment agonists, biochemical, TR-FRET ratio. TR-FRET artefact counter-screen, PPARgamma/SRC-3 format; stronger effect = higher value. TR-FRET ratio at 8 µM. actives 0.39% (n = 99,000)
# An asterisk follows results filed as active; x = not tested or not shown. Cut-off read from the data, not from the text of the source, unless noted: active = TR-FRET ratio above about 2000; inactive = the rest.
SMILES,PPARg SRC3 recr,PPARg SRC2 recr,SRC1 TRFRET art,TR-FRET SRC-2 ct,PPARg SRC1 recr,SRC3 TRFRET art
N#CC1=C(N)SC(N)=C(C#N)C1c1ccoc1,28*,31*,x,2095*,21*,x
CCOC(=O)c1sc2nc(C)n(N)c(=O)c2c1C,6,6,1913,1780,9,1653
COc1ccc(N2CCC(CNC(=O)Nc3ccccc3)C2)cc1 (stereo not given),8,24*,x,1624,6,x
COc1ccccc1C(=O)N1c2ccccc2Sc2ccccc21,3,-1,1706,1478,-2,1597
CC(=O)c1cnc(-c2ccccn2)s1,2,-2,1816,1664,4,1464
Cc1ccc(-n2c(N)c(C(=O)N3CCN(C)CC3)sc2=S)cc1,30*,-4,x,1307,3,x
CN1C(=O)C(N=Nc2ccccc2C(=O)O)N(C)C1=S (stereo not given),1,7,1888,1604,4,1622
COc1cc(NC(=O)c2cc(Cl)ccc2Cl)ccc1-c1cc2ccccc2oc1=O,4,2,x,2091*,8,x
N=c1c(C(=O)NCC2CCCO2)cc2c(=O)n3ccccc3nc2n1Cc1cccnc1 (stereo not given),3,5,1929,1820,9,1701
CCCCc1c(C)nc2ccc(Br)cc2c1SCCC#N,13,14,2268,2017*,7,2091*
COc1ccc(Cn2c(-c3ccc(C)cc3)nc3c(c(=O)c4ccccc4n3C)c2=O)cc1,0,29*,2030,2131*,4,1508
N#Cc1c(N)nc2c3c(sc(=N)c2c1N)NC(=O)CC3c1c(F)cccc1Cl (stereo not given),7,0,x,1427,-2,x
Cc1cc(NC(=O)CSc2ccc(-c3nc4cc(C)c(C)cc4[nH]3)cn2)no1,-16,-9,x,1545,2,x
O=C(COC(=O)c1sc2cc(F)ccc2c1Cl)Nc1ncc(Cl)cc1Cl,1,2,1944,1600,-3,1602
Cc1ccc(CSc2nc3c(cc2C#N)CCC3)cc1,1,-4,x,1460,30*,x
Cc1cc(N2C(=O)C(O)=C(C(=O)c3ccco3)C2c2ccc(O)cc2)no1 (stereo not given),-11,8,x,1340,0,x
Cc1ccc(S(=O)(=O)N[C@@H](Cc2ccccc2)C(=O)CCl)cc1,13,0,1778,1501,10,1609
O=C1Nc2ccc(Cl)cc2C12Nc1ccccc1-c1nnc(SCc3ccccc3F)nc1O2 (stereo not given),11,18,2406*,1786,14,1748
O=C(COc1ccc2ccccc2c1)NNC(=O)Cc1ccccc1,15,20,2551*,1727,65*,1802
CC(C)(C)c1ccc(S(=O)(=O)N(CCCN2CCOCC2)Cc2cccs2)cc1,-4,-5,1547,1491,-4,1514
CCN(C(=O)c1ccco1)c1nc(CC(=O)Nc2ccc(Cl)cc2)cs1,4,-6,x,1541,-2,x
Cn1c(C(=O)N2CCOCC2)cnc1Sc1ncc(C(F)(F)F)cc1Cl,10,22*,x,1743,-1,x
CC1SC2(NC1=O)C1CC3CC(C1)CC2C3 (stereo not given),0,-2,1810,1530,-2,1459
N#Cc1cc(O)c(-n2nnc3ccccc32)cc1C#N,0,26*,1742,1747,-4,1347
Cc1noc(C)c1S(=O)(=O)N(CC(=O)Nc1ccc2c(c1)OCO2)c1ccc(C(C)C)cc1,5,11,x,1718,4,x
CCOC(=O)c1cc(-c2ccc3c(c2)OCO3)nc2onc(C)c12,-4,10,x,1971*,2,x
CC(NC(=O)COC(=O)c1cn(-c2ccccc2)nc1-c1cccs1)c1ccccc1 (stereo not given),0,7,x,2073*,15,x
